Measured values taken from PubChem BioAssay.
Activity calls are given as the source filed them.

Legend:
[1] = binders of probe aFSTL3 on microarray, primary screen, stem cell growth factor project, biochemical, small-molecule microarray, fluorescence 635/667 (AID 1064); settings: higher = more signal;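 also: measures binding of the biotinylated anti-FSTL3 antibody to printed compounds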
[2] = binders from COS7 lysate, DM2A8 probe, primary screen, torsin A project, cell lysate, small-molecule microarray, fluorescence 635/667 (AID 1065); settings: higher = more signal, COS7 lysate expressing mutant human TOR1A
[3] = binders of probe aFGF2 on microarray, primary screen, stem cell growth factor project, biochemical, small-molecule microarray, fluorescence 635/667 (AID 1067); settings: higher = more signal;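 also: measures binding of biotinylated aFGF2 protein to printed compounds on slides; z-score merges feature fluorescence and signal-to-noise across triplicate slides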
[4] = binders of probe aFGF10 on microarray, primary screen, stem cell growth factor project, biochemical, small-molecule microarray, fluorescence 635/667 (AID 1071); settings: higher = more signal;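 also: score merges 667 nm spot intensity and signal to noise from triplicate slides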
[5] = molecular target: Neurogenic locus notch homolog protein 2 (Homo sapiens) (UniProt Q04721); test: Notch2 binders on small-molecule microarrays, primary screen, biochemical, small-molecule microarray, 635 nm fluorescence, stem cell growth factors (AID 1073); settings: Notch2 binding, higher = more signal
Neurogenic locus notch homolog protein 2 (Homo sapiens), sequence (Q04721 whole entry, looked up, canonical isoform): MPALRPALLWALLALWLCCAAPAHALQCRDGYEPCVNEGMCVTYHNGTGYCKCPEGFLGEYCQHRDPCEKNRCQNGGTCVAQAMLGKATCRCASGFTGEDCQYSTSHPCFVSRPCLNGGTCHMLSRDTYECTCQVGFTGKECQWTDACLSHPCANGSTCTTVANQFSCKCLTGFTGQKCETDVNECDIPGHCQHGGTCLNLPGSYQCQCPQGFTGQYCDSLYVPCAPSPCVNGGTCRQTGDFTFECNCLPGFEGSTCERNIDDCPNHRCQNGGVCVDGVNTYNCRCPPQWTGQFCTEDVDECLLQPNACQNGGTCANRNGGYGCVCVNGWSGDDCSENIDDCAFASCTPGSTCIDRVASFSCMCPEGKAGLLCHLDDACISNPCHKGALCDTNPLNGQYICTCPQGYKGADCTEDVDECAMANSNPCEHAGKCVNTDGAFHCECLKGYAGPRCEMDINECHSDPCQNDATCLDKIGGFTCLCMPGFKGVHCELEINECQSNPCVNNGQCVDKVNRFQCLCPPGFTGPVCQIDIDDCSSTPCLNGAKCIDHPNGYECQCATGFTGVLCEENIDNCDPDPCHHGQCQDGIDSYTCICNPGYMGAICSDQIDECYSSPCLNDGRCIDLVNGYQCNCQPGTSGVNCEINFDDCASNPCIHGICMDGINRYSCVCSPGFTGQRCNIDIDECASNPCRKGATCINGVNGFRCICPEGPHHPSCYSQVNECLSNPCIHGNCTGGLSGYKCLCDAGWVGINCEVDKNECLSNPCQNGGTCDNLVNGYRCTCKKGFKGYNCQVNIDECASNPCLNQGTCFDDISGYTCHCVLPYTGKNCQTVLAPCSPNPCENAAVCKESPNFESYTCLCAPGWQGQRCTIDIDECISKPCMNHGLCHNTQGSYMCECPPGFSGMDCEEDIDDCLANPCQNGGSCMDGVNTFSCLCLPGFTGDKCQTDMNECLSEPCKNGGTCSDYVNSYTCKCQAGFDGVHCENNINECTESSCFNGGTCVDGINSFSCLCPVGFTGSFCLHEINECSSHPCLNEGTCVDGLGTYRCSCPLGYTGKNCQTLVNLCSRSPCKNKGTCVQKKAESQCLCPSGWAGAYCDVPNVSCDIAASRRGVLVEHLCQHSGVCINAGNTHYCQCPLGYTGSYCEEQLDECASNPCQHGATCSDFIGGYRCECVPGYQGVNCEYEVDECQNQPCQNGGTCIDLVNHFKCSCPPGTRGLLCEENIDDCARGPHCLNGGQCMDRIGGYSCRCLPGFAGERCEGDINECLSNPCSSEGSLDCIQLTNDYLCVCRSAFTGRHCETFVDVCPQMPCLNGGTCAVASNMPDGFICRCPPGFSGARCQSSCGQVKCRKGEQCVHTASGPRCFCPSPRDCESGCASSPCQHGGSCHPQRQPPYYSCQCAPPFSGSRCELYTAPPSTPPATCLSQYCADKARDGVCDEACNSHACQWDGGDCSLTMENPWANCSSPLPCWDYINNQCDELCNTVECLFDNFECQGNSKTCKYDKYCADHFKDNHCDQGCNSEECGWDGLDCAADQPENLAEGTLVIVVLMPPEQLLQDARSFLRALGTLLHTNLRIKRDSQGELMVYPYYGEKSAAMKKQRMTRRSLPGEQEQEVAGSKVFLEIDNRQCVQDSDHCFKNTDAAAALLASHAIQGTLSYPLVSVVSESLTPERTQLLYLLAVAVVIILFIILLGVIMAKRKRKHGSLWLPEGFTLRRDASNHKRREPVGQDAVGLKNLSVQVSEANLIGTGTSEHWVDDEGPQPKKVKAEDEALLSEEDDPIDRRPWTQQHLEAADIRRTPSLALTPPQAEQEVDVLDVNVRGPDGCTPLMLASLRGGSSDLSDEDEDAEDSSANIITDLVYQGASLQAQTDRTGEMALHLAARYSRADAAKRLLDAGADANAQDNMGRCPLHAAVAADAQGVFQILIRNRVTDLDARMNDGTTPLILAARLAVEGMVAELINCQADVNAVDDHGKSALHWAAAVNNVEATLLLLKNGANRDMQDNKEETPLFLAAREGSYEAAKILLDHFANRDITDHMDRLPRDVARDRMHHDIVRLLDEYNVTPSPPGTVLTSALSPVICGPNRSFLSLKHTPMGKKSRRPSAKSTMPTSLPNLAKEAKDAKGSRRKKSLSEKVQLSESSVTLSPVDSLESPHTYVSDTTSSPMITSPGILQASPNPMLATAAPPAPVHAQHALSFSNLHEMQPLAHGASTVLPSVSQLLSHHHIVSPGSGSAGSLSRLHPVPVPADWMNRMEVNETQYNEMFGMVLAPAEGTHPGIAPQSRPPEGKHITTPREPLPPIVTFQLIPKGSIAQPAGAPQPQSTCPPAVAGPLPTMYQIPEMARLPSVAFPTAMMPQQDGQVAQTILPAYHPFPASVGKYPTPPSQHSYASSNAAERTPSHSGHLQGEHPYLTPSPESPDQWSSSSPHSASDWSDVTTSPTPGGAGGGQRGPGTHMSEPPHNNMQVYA

[6] = molecular target: Pro-neuregulin-1, membrane-bound isoform (Homo sapiens) (UniProt Q02297); test: NRG1 binders on small-molecule microarrays, primary screen, psychiatric disease protein project, biochemical, small-molecule microarray, fluorescence 635/667 (AID 1075); settings: NRG1 binding, 635 nm fluorescence, higher = more signal;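 also: score combines 667 nm spot fluorescence with signal to noise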
Pro-neuregulin-1, membrane-bound isoform (Homo sapiens), sequence (Q02297 whole entry, looked up, the tested form may be a part, canonical isoform): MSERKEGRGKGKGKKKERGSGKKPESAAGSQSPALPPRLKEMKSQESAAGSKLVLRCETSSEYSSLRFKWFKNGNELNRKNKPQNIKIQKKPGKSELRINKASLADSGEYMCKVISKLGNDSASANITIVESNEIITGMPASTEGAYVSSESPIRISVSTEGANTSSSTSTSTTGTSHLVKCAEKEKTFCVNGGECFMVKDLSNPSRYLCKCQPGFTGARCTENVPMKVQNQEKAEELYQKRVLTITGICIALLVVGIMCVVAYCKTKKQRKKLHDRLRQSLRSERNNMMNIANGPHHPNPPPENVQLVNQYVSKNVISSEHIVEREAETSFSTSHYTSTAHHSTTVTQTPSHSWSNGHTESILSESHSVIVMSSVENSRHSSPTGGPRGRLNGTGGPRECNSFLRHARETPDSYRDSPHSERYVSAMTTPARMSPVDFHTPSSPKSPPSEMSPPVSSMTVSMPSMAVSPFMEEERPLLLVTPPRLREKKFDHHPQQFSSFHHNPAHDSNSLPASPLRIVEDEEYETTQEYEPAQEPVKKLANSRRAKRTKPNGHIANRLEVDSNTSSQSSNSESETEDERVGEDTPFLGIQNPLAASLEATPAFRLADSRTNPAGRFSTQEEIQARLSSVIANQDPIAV

[7] = system: Neuregulin-1 EGF-like domain; test: binders of neuregulin-1 EGF-like domain, primary screen, biochemical, small-molecule microarray, 635 nm fluorescence (AID 1081); settings: small-molecule microarray binding, higher = more signal;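 also: binding of the protein to compounds printed on small-molecule microarray slides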
[8] = FRG1 promoter luciferase signal modulators, primary screen, FRG1 inhibition for FSHD, cell-based, C2C12 myotubes, firefly/Renilla luciferase, luminescence (AID 1084); settings: higher = more signal, called active from +8 up or from −8 down
[9] = binders of probe aFST on microarray, primary screen, stem cell growth factor project, biochemical, small-molecule microarray, fluorescence 635/667 (AID 1086); settings: higher = more signal;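 also: score merges 667 nm fluorescence with signal-to-noise of each printed compound spot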
[10] = binders of probe aHhip on microarray, primary screen, stem cell growth factor project, biochemical, small-molecule microarray, fluorescence 635/667 (AID 1087); settings: higher = more signal;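 also: score merges spot fluorescence at 667nm with spot signal to noise ratio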

Compound | composite z-score [1] | composite z-score [2] | composite z-score [3] | composite z-score [4] | composite z-score [5] | composite z-score [6] | composite z-score [7] | z-score [8] | composite z-score [9] | composite z-score [10]
CN(C)CCCN1C(=O)[C@@]2(c3ccc([N+](=O)[O-])cc3)CC(=O)N(C3CCCCC3)[C@@H]2c2ccc(CO)cc21 | -0.363 | -0.0124 | -0.107 | 0.251 | 0.166 | -0.483 | -1.19 | 1.19 (inactive) | 0.161 | -0.353
CCOC(=O)C[C@H]1[C@H](OC(=O)c2ccccc2-c2ccccc2)[C@@H](NC(=O)c2ccc(-c3ccccc3)cc2)c2cc(OCCCO)ccc2N1C(=O)c1ccccc1 | -0.491 | 0.167 | -0.0428 | 0.69 | 0.56 | 0.106 | 0.787 | -0.172 (inactive) | 0.342 | 0.177
C=CCN1C(=O)[C@@]2(O[C@@H](CCO)[C@H]([Si](C)(C)c3ccc(OC)cc3)[C@H]2C)c2cc(N3C(=O)COc4ccccc43)ccc21 | -0.351 | 0.28 | -0.0293 | 1.02 | 0.227 | 1.02 | 0.746 | -1.54 (inactive) | 0.975 | -0.358
CCCCCN1CC=CC23O[C@@H]4C=CCCOC(=O)C4[C@H]2C(=O)N(CCCO)[C@@H]3C1=O (stereo not given in full) | 0.0241 | -0.615 | -0.186 | 0.0149 | -0.755 | -0.454 | 0.266 | -0.482 (inactive) | -0.108 | -0.236
C=C(CCCC)C(=O)CC[C@@H](OC(=O)c1ccccc1-c1ccccc1C(=O)O)c1ccc(CO)o1 | -0.241 | -0.141 | -0.0291 | 0.45 | 0.629 | 0.504 | 0.989 | -0.161 (inactive) | 0.137 | 0.192
Cc1ccc(S(=O)(=O)N2CC(C(=O)O)=CCC2c2ccccc2)cc1 (stereo not given) | 0.578 | -0.0007 | -0.0128 | 0.118 | -0.0631 | -0.0288 | -0.11 | -1.03 (inactive) | -0.513 | -0.204
C[N+](C)(C)CCCCNC(=O)[C@H]1C[C@H]2C(=O)N3CCC[C@H]3C(=O)N2[C@H]1c1ccc(O)cc1 | -0.32 | 0.799 | -0.12 | 1.15 | 0.534 | -0.0852 | 1.34 | 1.42 (inactive) | 0.446 | 0.176
COCCOC(=O)N1C(=O)[C@@]2(c3cc(C#CCCO)ccc31)[C@H](c1ccc(O)cc1)N1[C@H](c3ccccc3)[C@H](c3ccccc3)OC(=O)[C@H]1[C@@H]2C(=O)N1CCCCCCC1 | 2.58 | 1.07 | 0.2 | 1.04 | 1.33 | 0.853 | 1.14 | -0.73 (inactive) | 2 | 0.7
CN1C(=O)C2C=CC(C(O)C(c3ccccc3)c3ccccc3)N(Nc3ccccc3)C2C1=O (stereo not given) | -0.0907 | 0.403 | 0.0814 | 0.868 | 1.48 | 1.94 | 1.21 | -0.704 (inactive) | 1.37 | -0.131
C=CCNC(=O)[C@H]1[C@@H]2C(=O)O[C@@H](c3ccccc3)[C@@H](c3ccccc3)N2[C@@H](c2ccc(OCCO)cc2)[C@]12C(=O)N(C(=O)OCCOC)c1ccc(C#CC3(O)CCCCCC3)cc12 | -0.0322 | 1.14 | -0.0627 | 0.527 | 1.03 | 0.764 | 1.31 | -0.313 (inactive) | 0.422 | 0.113
O=C1OCCC/C=C\[C@H]2OC34C=CCN(CCN5CCOCC5)C(=O)[C@H]3N(CCO)C(=O)[C@@H]4C12 (stereo not given in full) | -0.163 | -0.435 | -0.154 | -0.313 | -1.12 | -0.501 | 0.843 | 0.808 (inactive) | -0.382 | -0.137
C=CCN1C(=O)[C@]2(Cc3ccccc31)N=C(c1ccc(OCCCO)cc1)O[C@@H]2c1ccccc1 | 0.5 | 0.152 | -0.062 | 0.439 | 1.6 | 0.904 | 1.2 | -2.5 (inactive) | 0.961 | 0.0854
O=C(NCc1ccccc1)[C@@H]1c2ccccc2C(=O)N(Cc2cc(F)cc(C(F)(F)F)c2)[C@H]1c1ccc(CO)cc1 | -0.307 | 0.582 | -0.0598 | 0.0655 | 0.558 | 0.393 | 1.32 | -1.67 (inactive) | 0.0906 | -0.179
CC(C)N1C(=O)c2ccccc2[C@](C)(C(=O)NC2CC2)[C@@H]1c1ccc(CO)cc1 | -0.181 | 0.007 | -0.129 | -0.0282 | 0.38 | 0.602 | 1.21 | -0.0117 (inactive) | 0.048 | 0.0246
C[C@]1(C(=O)NCC(F)(F)F)c2ccccc2C(=O)N(Cc2cc(F)cc(C(F)(F)F)c2)[C@H]1c1ccc(CO)cc1 | -0.599 | 0.553 | 0.274 | 0.0438 | -0.94 | 1.74 | 0.623 | -0.763 (inactive) | -0.409 | 2.14
CN1C(=O)C2C=CC(C(O)C(C)(C)C)N(Nc3ccccc3)C2C1=O (stereo not given) | 0.207 | -0.565 | -0.14 | -0.181 | 0.0262 | 1.4 | 0.291 | -0.269 (inactive) | 0.0082 | -0.173
